Source: PubChem BioAssay
Unmarked numbers belong to inactive results. A call without a number means that no potency is given here. For some assays here: Potency and affinity values are given separately. Calls of active or inactive are those of the source. Unless noted, no rule for the calls is given here.

Legend:
[1] = antimalarial activity against Dd2 strain (AID 2302;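 active = growth inhibition above 50% at the single 2 µM test dose, taken to imply half-maximal potency below 2 µM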); conditions: P. falciparum Dd2 in RBCs, LDH growth readout, 72 h; at 2 µM; stronger effect = higher value
[2] = human hepatoma cell viability loss – ATP luminescence, cytotoxicity control for P. falciparum antimalarial project, primary screen (AID 2303;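 active = inhibition above 50%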); conditions: HepG2 viability, 24-48 h, at 10 µM, stronger effect = higher value
[3] = target: L-lactate dehydrogenase (Plasmodium falciparum (isolate CDC / Honduras)) (UniProt Q27743); experiment: PfLDH activity inhibition – cell lysate, 3D7 strain, counter-screen for P. falciparum growth inhibition project (AID 2304); conditions: P. falciparum 3D7 crude extract, LDH APAD/NBT absorbance; at 2 µM; stronger effect = higher value
L-lactate dehydrogenase (Plasmodium falciparum (isolate CDC / Honduras)), sequence (Q27743 whole entry, looked up): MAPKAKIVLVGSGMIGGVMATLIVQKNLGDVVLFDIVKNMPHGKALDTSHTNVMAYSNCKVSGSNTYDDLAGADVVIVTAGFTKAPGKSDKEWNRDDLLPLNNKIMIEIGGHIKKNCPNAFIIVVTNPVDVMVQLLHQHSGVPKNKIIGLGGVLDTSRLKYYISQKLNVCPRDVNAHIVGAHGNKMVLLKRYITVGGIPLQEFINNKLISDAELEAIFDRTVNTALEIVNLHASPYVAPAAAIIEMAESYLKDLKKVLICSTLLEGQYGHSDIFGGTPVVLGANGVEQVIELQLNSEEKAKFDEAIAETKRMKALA

[4] = inhibition of 3D7 malaria parasite growth – strain 3D7 (AID 2306); conditions: P. falciparum 3D7 erythrocytic growth, LDH absorbance, 72 h; at 2 µM; stronger effect = higher value
[5] = target: Calcium-dependent protein kinase 1 (Plasmodium falciparum (isolate 3D7)) (UniProt P62344); experiment: PfCDPK1 kinase inhibitors, biochemical, TCAMS library (AID 1159585; cut-off not given, nearly all actives have IC50 up to about 0.98 µM;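 also: inhibitors leave more ATP so luminescence rises with inhibition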); conditions: recombinant PfCDPK1, Kinase-Glo ATP depletion luminescence
Calcium-dependent protein kinase 1 (Plasmodium falciparum (isolate 3D7)), sequence (P62344 whole entry, looked up): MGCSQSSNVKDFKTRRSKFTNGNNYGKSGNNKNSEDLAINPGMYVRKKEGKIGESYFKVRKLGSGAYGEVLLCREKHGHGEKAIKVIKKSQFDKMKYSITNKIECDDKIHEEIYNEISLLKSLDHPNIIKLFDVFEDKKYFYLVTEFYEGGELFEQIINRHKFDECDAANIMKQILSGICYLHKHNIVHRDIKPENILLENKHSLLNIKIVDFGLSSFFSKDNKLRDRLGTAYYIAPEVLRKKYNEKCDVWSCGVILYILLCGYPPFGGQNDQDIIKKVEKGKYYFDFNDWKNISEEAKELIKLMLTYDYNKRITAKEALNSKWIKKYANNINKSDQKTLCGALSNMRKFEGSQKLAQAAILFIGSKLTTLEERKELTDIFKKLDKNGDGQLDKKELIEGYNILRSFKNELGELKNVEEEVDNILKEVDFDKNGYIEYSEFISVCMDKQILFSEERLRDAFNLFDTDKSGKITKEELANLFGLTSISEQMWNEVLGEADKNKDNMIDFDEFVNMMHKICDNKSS

[6] = target: Plasmodium falciparum protein kinase 6 (PK6, PF3D7_1337100) (UniProt Q8IDW1); experiment: PfPK6 kinase inhibitors, biochemical, TCAMS library (AID 1159586); conditions: recombinant PfPK6, Kinase-Glo ATP depletion luminescence
Plasmodium falciparum protein kinase 6 (PK6, PF3D7_1337100), sequence (Q8IDW1 1-305): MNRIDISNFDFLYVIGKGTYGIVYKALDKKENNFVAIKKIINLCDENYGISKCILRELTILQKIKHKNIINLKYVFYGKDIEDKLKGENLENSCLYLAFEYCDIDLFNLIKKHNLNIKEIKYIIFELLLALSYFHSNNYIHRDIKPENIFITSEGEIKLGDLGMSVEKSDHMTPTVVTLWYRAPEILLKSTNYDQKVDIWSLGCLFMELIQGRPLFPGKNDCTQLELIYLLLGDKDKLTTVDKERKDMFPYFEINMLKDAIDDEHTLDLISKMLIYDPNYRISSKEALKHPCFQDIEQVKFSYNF

[7] = target: Protein kinase 7 (PK7), Plasmodium falciparum 3D7 (PF3D7_0213400) (UniProt Q7YTF7); experiment: inhibition of Plasmodium PK7 catalytic activity – biochemical, TCAMS antimalarial set, Kinase-Glo luminescence (AID 1159587); conditions: recombinant PfPK7, Kinase-Glo ATP depletion luminescence
Protein kinase 7 (PK7), Plasmodium falciparum 3D7 (PF3D7_0213400), sequence (Q7YTF7 1-343): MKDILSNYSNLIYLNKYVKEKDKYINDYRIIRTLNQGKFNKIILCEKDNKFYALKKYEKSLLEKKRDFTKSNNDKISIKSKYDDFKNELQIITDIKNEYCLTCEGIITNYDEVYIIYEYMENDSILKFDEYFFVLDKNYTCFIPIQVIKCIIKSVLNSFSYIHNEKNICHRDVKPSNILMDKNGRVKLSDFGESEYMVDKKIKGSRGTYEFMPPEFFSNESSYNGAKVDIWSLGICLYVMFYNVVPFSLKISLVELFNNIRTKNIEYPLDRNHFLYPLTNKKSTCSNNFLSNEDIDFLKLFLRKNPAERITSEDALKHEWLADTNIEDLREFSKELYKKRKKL

[8] = target: Calcium-dependent protein kinase 4 (Plasmodium falciparum (isolate 3D7)) (UniProt Q8IBS5); experiment: PfCDPK4 kinase inhibitors, biochemical, TCAMS library (AID 1159588; cut-off not given, nearly all actives have IC50 up to about 0.91 µM); conditions: recombinant PfCDPK4, Kinase-Glo ATP depletion luminescence
Calcium-dependent protein kinase 4 (Plasmodium falciparum (isolate 3D7)), sequence (Q8IBS5 whole entry, looked up): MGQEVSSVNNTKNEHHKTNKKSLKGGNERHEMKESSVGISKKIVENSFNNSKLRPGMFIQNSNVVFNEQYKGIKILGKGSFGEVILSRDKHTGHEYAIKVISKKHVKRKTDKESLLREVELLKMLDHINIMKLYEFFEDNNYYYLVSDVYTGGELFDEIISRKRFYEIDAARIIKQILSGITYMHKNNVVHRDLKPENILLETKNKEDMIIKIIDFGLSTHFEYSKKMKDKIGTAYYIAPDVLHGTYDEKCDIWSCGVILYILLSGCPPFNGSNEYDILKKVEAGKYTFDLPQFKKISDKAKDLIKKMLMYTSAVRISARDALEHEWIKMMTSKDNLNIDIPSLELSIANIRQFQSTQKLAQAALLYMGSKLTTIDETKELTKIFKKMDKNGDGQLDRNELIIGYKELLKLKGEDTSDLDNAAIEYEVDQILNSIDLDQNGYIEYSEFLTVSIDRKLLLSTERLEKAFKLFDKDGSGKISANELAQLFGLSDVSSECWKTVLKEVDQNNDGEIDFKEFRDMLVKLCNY

Structure (SMILES) | growth inhibition [1] | inhibition [2] | inhibition [3] [%] | growth inhibition [4] | outcome [5] | outcome [6] | outcome [7] | outcome [8]
Cc1ccc(Cn2ncc(N3CCNCC3)c(Cl)c2=O)cc1NC(=O)Nc1ccc(-c2ccccc2)cc1 | 30% | 56% (active) | 6 | 90% (active) | inactive | inactive | inactive | inactive
Fc1ccc2nc(-c3cccc(-c4cccc(CNCCN5CCNCC5)c4)c3)[nH]c2c1 | 4% | 18% | -9 | 94% (active) | inactive | inactive | inactive | inactive
Cc1cnc(N2CCN(CC3CCN(C)CC3)CC2)nc1Oc1ccc(-n2ccnc2)cc1 | 66% (active) | 9% | -3 | 99% (active) | inactive | inactive | inactive | inactive
O=S(=O)(NCCN1CCCC1)c1ccc(-c2ccc(CNCc3ccc(F)cc3)cc2)s1 | 44% | 42% | 6 | 101% (active) | inactive | inactive | inactive | inactive
O=C1OC(c2ccccc2)(c2ccccc2)CN1CC1CCN(Cc2ccc(O)c(Cl)c2)CC1 | 90% (active) | 26% | -1 | 98% (active) | inactive | inactive | inactive | inactive
COc1cc(NC(=O)c2cc3c(C)nn(-c4cccc(C(F)(F)F)c4)c3s2)cc(OC)c1OC | 50% (active) | 0% | 3 | 101% (active) | inactive | inactive | inactive | inactive
O=C(NCc1cccc(F)c1)Nc1cccc(-c2ccc(-c3nc4ccc(C(F)(F)F)cc4[nH]3)cc2)c1 | 20% | 50% (active) | -4 | 98% (active) | inactive | inactive | inactive | inactive
C=CCc1ccc(C2CCN(CCCCNC(=O)c3ccc(NC(=O)c4ccc(Cl)cc4)cc3)CC2)cc1 | 97% (active) | 27% | -5 | 101% (active) | inactive | inactive | inactive | inactive
Cc1noc(C)c1-c1cccc(CNCc2cccc(-c3ccc(-c4nc5ccc(C(F)(F)F)cc5[nH]4)s3)c2)c1 | 95% (active) | 23% | 0 | 100% (active) | inactive | inactive | inactive | inactive
Cc1ccc(C(=O)Nc2cccc(CN3CCCN(Cc4ccc(O)cc4)CC3)c2)s1 | 23% | 17% | -4 | 90% (active) | inactive | inactive | inactive | inactive
CC(=O)c1ccc(NC(=O)CSc2nc(-c3ccccc3Cl)ns2)cc1 | 72% (active) | -13% | -1 | 89% (active) | inactive | inactive | inactive | inactive
CCN(CC)CCCCNc1cc(-c2[nH]c(-c3c(Cl)cccc3Cl)nc2-c2ccc3cc(OC)ccc3c2)ccn1 | 93% (active) | 23% | -5 | 95% (active) | inactive | inactive | inactive | inactive
Cc1noc(-c2ccccc2)c1NC(=O)N1CCN(CCCCCCNC(=O)/C=C/c2ccc(Cl)c(Cl)c2)CC1 | 1% | 6% | 2 | 95% (active) | inactive | inactive | inactive | inactive
Cc1cnc2cc3c(cc2c1N1CCN(C)CC1)NCC3 | 69% (active) | 12% | 3 | 102% (active) | inactive | inactive | inactive | inactive
NC(=O)c1cccc(Nc2nccc(Nc3ccc(Oc4ccc5ccccc5c4)cc3)n2)c1 | 31% | 15% | 5 | 96% (active) | inactive | inactive | inactive | inactive
Cc1ccc(OCCCCON2C(N)=NC(N)=NC2(C)C)cc1C | 97% (active) | 61% (active) | -3 | 94% (active) | inactive | inactive | inactive | inactive
O=C(CNC(=O)c1ccc(O)cc1)Nc1cccc(-c2cccc(-c3nc4ccc(C(F)(F)F)cc4[nH]3)c2)c1 | 28% | 63% (active) | 5 | 96% (active) | inactive | inactive | inactive | inactive
O=C(c1ccc(Cl)cc1)N1CCCC(C(=O)N(Cc2nnc(-c3ccccc3Cl)o2)C2CC2)C1 (stereo not given) | 96% (active) | 10% | 0 | 95% (active) | inactive | inactive | inactive | inactive
COc1ccc2nc3cc(Cl)ccc3c(Nc3ccc(C(=O)O)cc3)c2c1 | 95% (active) | -7% | 6 | 94% (active) | inactive | inactive | inactive | inactive
CN(C)c1ccc(-c2csc(C(=O)NC3CCCCN(CCC(C)(C)C)C3)c2)cc1 (stereo not given) | 68% (active) | 10% | 4 | 91% (active) | inactive | inactive | inactive | inactive

Structure (SMILES) | growth inhibition [1] | inhibition [2] | inhibition [3] [%] | growth inhibition [4] | outcome [5] | outcome [6] | outcome [7] | outcome [8]
NC(=O)c1cnc2cc(-c3ccncc3)cc(Nc3ccc(NC(=O)C4CCCCC4)cc3)c2c1 | 99% (active) | 58% (active) | 0 | 98% (active) | inactive | inactive | inactive | inactive
O=C(c1ccc(Br)o1)N1N=C(c2cccs2)CC1c1ccc(Br)cc1 (stereo not given) | 45% | 5% | -4 | 96% (active) | inactive | inactive | inactive | inactive
Cc1cccc2[nH]c(-c3cccc(-c4ccc(NC(=O)CS(C)(=O)=O)cc4)c3)nc12 | 8% | 3% | -8 | 85% (active) | inactive | inactive | inactive | inactive
O=C(Nc1ccc(Cn2ncc(N3CCCNCC3)c(Cl)c2=O)cc1)Nc1ccc(C(F)(F)F)cc1 | 58% (active) | 12% | 4 | 90% (active) | inactive | inactive | inactive | inactive
NC(=O)c1cccc(Nc2nccc(Nc3ccc(Oc4cccc5ccccc45)cc3)n2)c1 | 22% | -10% | 3 | 94% (active) | inactive | inactive | inactive | inactive
Cc1cccc2[nH]c(-c3ccc(-c4ccc(CN5CCN(c6ccncc6)CC5)cc4)cc3)nc12 | 100% (active) | 98% (active) | 3 | 102% (active) | inactive | inactive | inactive | inactive
COc1cccc(Nc2c(C(N)=O)cnc3ccc(-c4ccccc4)cc23)c1 | 99% (active) | 2% | -2 | 98% (active) | inactive | inactive | inactive | inactive
N[C@@H](Cc1cc(I)c(Oc2ccc(O)c(Cl)c2)c(I)c1)C(=O)O | -3% | -4% | -2 | 96% (active) | inactive | inactive | inactive | inactive
COc1cc2c(cc1C(F)(F)F)N(C(=O)Nc1cc(OC(F)(F)F)cc(-c3cccnc3)c1)CC2 | 49% | 55% (active) | -3 | 100% (active) | inactive | inactive | inactive | inactive
Cc1nc(C)n(CC(=O)Nc2cccc(-c3cccc(-c4nc5ccc(C(F)(F)F)cc5[nH]4)c3)c2)n1 | 96% (active) | 62% (active) | -6 | 100% (active) | inactive | inactive | inactive | inactive
NC(N)=NC(=O)Nc1cc(Cl)c(Cl)c(Br)c1 | 99% (active) | 16% | -2 | 99% (active) | inactive | inactive | inactive | inactive
Oc1cc2c(cc1CN1CCN(Cc3cccs3)CC1)CCC2 | 91% (active) | 10% | -7 | 99% (active) | inactive | inactive | inactive | inactive
Oc1ccc(CCNCc2ccc(OCc3ccccc3)c(OCc3ccccc3)c2)cc1 | 9% | 31% | -3 | 88% (active) | inactive | inactive | inactive | inactive
CCOC(=O)NC1=NC(C)(C)N(OCc2ccc(Cl)c(Cl)c2)C(NC(=O)OCC)=N1 | 4% | 65% (active) | 2 | 98% (active) | inactive | inactive | inactive | inactive
Cc1ncc([N+](=O)[O-])n1CCOC(=O)NC(NCC1COc2ccccc2O1)C(Cl)(Cl)Cl (stereo not given) | 78% (active) | -9% | -4 | 101% (active) | inactive | inactive | inactive | inactive
Oc1ccc(CCNc2nc(NCCCOc3cc(CN4CCCCC4)ccc3F)nc(N3CCNCC3)n2)cc1 | -3% | 30% | -1 | 101% (active) | inactive | inactive | inactive | inactive
Cc1cc(OCCCN2CCC(NS(=O)(=O)c3cccc(Br)c3)CC2)c2ccccc2n1 | 28% | 28% | -2 | 95% (active) | inactive | inactive | inactive | inactive
CN1CCN(CCCN(Cc2cccc(-c3ccc(CNC4CCCC4)cc3)c2)C(=O)CCC2CCCC2)CC1 | 84% (active) | 16% | -1 | 97% (active) | inactive | inactive | inactive | inactive
Nc1c(-c2ccc(C(=O)NCCNCc3ccccc3)cc2)cnn1-c1ccc(C(F)(F)F)cc1 | 2% | 23% | 1 | 85% (active) | inactive | inactive | inactive | inactive
O=C(NCCCCN1CCC(c2ccc3c(c2OCc2ccccn2)CCCC3)CC1)c1ccc(NC(=O)c2ccc(Cl)cc2)cc1 | 70% (active) | 31% | -3 | 101% (active) | inactive | inactive | inactive | inactive
